From ChEMBL document CHEMBL1961873, “Compounds: GSK PKIS; Assays: Nanosyn kinase panel” (2012) come the findings set out here.

The target of experiment [1] is Sphingosine kinase 1 (Homo sapiens) (UniProt Q9NYA1). The settings on record: at 1 µM.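 Further: mean SPHK1 inhibition value reported from the GSK PKIS kinase panel screen.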
The target of experiment [2] is T1, Sphingosine kinase 2 (Homo sapiens) (UniProt Q9NRA0).
T1 sequence (whole entry): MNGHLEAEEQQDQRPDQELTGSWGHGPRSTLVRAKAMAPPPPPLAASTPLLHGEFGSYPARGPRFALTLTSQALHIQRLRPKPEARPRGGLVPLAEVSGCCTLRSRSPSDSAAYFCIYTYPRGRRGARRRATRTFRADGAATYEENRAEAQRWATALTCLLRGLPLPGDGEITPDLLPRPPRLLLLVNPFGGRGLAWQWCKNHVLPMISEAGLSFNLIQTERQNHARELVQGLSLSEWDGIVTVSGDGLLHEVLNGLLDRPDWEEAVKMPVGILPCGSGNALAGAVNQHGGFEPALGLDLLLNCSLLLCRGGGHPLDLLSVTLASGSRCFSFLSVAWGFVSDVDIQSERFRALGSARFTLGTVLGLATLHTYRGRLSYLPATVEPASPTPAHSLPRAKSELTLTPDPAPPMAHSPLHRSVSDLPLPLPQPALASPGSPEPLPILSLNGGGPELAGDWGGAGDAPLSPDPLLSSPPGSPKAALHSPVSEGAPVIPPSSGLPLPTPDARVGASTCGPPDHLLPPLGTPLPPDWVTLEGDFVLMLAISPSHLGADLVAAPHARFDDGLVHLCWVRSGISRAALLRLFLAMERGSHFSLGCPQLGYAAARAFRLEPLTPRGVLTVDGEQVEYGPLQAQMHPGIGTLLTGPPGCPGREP
The settings on record: at 0.1 µM.

Experiment [3] addresses T1, Sphingosine kinase 2 (Homo sapiens). The following applies: at 1 µM.
The target in experiment [4] is Casein kinase II subunit alpha (Homo sapiens) (UniProt P68400). The following applies: at 0.1 µM.
For experiment [5] the target is unchanged. The following applies: at 1 µM.
Experiment [6] has as its target T2, Inhibitor of nuclear factor kappa-B kinase subunit alpha (Homo sapiens) (UniProt O15111).
T2 sequence (whole entry): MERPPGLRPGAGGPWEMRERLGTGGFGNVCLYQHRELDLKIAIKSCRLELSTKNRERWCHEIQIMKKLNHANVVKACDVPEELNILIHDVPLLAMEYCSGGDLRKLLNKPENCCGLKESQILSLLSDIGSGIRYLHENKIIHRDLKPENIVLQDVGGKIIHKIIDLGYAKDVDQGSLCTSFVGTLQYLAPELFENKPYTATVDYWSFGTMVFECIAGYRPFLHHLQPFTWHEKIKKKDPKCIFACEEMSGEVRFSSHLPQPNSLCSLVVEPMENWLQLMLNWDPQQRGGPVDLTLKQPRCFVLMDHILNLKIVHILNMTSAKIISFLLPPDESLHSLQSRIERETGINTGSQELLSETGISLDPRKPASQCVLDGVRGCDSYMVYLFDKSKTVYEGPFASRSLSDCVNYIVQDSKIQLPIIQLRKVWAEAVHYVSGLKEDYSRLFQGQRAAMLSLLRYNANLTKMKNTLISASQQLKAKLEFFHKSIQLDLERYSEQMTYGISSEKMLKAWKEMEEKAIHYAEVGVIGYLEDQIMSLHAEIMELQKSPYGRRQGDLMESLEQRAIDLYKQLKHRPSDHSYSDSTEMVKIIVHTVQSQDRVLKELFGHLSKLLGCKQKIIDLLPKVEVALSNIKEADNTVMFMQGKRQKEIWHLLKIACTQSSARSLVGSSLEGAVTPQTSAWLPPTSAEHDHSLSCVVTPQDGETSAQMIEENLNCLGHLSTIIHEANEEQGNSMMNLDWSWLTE
The following applies: at 0.1 µM.

For experiment [7], the target named is T2, Inhibitor of nuclear factor kappa-B kinase subunit alpha (Homo sapiens). The following applies: at 1 µM.
Experiment [8] has as its target T3, Inhibitor of nuclear factor kappa-B kinase subunit beta (Homo sapiens) (UniProt O14920).
T3 sequence (whole entry): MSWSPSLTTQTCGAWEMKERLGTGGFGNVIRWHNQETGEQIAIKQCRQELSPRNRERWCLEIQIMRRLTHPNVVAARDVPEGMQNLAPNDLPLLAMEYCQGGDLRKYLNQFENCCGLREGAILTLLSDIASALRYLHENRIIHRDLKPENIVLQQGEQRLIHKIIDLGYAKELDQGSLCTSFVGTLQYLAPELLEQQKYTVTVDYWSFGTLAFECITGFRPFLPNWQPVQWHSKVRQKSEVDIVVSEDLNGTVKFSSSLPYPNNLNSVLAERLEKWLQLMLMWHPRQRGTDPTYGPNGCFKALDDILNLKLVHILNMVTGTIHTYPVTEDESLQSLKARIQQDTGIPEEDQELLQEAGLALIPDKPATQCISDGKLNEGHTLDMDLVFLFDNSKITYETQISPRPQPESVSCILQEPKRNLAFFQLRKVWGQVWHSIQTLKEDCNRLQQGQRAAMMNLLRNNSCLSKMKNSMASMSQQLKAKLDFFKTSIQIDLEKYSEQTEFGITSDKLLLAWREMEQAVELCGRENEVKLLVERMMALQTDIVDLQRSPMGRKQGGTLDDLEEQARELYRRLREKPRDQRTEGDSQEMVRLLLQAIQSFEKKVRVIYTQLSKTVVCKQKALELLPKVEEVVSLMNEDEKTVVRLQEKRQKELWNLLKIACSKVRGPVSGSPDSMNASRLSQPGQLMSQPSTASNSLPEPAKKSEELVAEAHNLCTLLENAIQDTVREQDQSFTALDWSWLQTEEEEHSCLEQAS
The following applies: at 0.1 µM.

In experiment [9] the target is T3, Inhibitor of nuclear factor kappa-B kinase subunit beta (Homo sapiens). The settings on record: at 1 µM.
Experiment [10] has as its target T4, Inhibitor of nuclear factor kappa-B kinase subunit epsilon (Homo sapiens) (UniProt Q14164).
T4 sequence (whole entry): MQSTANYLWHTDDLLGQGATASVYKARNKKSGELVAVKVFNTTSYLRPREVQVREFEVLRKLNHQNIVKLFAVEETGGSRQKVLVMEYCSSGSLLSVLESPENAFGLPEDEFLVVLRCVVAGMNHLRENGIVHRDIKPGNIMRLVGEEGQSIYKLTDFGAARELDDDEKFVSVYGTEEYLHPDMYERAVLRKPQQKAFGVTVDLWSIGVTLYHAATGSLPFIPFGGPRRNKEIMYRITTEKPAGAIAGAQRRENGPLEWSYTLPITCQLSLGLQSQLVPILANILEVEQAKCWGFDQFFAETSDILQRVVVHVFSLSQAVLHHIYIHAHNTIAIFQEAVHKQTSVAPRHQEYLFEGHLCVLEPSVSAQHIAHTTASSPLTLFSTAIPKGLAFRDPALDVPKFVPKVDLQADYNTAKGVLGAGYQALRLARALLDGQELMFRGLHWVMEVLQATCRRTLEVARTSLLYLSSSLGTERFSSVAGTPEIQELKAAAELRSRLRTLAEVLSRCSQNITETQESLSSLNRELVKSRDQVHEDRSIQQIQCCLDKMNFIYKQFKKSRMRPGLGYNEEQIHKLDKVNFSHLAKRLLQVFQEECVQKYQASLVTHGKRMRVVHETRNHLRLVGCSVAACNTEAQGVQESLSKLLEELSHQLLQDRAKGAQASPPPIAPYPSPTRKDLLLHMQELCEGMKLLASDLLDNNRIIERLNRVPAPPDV
The following applies: at 0.1 µM.

For experiment [11], the target named is T4, Inhibitor of nuclear factor kappa-B kinase subunit epsilon (Homo sapiens). The following applies: at 1 µM.
The target of experiment [12] is T5, Serine/threonine-protein kinase Nek1 (Homo sapiens) (UniProt Q96PY6).
T5 sequence (whole entry): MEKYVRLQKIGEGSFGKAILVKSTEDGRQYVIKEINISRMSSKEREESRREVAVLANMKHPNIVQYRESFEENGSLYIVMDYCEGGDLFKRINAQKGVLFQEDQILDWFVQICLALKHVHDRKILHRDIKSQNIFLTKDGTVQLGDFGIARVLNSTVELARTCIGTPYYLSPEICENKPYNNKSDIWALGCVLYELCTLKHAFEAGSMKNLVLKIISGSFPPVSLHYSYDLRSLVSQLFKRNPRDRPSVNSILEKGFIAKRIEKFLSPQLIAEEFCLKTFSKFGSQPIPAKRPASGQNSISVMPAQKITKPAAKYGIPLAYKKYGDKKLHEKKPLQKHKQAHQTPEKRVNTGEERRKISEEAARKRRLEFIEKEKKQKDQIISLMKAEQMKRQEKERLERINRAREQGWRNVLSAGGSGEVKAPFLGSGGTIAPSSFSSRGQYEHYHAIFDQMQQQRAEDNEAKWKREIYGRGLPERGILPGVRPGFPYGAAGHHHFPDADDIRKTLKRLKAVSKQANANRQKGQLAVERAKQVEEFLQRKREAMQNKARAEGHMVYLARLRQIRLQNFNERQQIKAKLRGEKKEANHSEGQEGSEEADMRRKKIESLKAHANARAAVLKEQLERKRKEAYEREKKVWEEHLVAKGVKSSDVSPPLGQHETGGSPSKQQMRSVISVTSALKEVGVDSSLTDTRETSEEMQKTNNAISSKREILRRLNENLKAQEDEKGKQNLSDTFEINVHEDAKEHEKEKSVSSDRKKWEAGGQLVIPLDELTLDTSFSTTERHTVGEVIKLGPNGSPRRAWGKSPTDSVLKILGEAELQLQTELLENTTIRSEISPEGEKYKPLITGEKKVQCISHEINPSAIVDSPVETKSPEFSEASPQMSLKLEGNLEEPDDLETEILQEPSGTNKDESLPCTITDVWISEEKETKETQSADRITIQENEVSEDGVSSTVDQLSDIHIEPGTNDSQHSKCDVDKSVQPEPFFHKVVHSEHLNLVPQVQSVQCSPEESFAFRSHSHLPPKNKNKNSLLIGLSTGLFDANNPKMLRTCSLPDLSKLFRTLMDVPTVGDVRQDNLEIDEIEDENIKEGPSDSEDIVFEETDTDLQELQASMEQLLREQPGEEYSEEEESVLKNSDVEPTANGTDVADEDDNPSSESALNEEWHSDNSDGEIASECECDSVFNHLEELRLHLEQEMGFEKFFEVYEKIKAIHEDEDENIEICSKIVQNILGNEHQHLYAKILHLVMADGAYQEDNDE
The settings on record: at 0.1 µM.

Experiment [13] concerns the target T5, Serine/threonine-protein kinase Nek1 (Homo sapiens). The settings on record: at 1 µM.
The target in experiment [14] is T6, Serine/threonine-protein kinase Nek2 (Homo sapiens) (UniProt P51955).
T6 sequence (whole entry): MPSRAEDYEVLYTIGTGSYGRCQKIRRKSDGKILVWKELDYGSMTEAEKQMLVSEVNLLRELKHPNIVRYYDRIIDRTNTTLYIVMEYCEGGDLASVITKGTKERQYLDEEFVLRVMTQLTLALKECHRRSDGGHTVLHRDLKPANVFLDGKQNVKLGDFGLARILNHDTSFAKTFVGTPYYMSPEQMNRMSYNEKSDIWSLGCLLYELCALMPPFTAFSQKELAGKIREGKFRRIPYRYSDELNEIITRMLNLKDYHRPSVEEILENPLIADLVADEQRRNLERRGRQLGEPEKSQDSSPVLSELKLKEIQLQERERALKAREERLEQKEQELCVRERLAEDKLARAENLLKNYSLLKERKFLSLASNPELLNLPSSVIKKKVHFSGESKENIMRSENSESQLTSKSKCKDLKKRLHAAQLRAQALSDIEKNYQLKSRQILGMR
The settings on record: at 0.1 µM.

The target of experiment [15] is T6, Serine/threonine-protein kinase Nek2 (Homo sapiens). The following applies: at 1 µM.
In experiment [16] the target is Serine/threonine-protein kinase Nek6 (Homo sapiens) (UniProt Q9HC98). The settings on record: at 0.1 µM.
For experiment [17] the target is unchanged. The following applies: at 1 µM.
In experiment [18] the target is Serine/threonine-protein kinase Nek7 (Homo sapiens) (UniProt Q8TDX7). The following applies: at 0.1 µM.
Experiment [19] has the same target. The following applies: at 1 µM.
Experiment [20] has as its target T7, Serine/threonine-protein kinase Nek9 (Homo sapiens) (UniProt Q8TD19).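 Further: reported value is the mean percent inhibition of NEK9.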
T7 sequence (whole entry): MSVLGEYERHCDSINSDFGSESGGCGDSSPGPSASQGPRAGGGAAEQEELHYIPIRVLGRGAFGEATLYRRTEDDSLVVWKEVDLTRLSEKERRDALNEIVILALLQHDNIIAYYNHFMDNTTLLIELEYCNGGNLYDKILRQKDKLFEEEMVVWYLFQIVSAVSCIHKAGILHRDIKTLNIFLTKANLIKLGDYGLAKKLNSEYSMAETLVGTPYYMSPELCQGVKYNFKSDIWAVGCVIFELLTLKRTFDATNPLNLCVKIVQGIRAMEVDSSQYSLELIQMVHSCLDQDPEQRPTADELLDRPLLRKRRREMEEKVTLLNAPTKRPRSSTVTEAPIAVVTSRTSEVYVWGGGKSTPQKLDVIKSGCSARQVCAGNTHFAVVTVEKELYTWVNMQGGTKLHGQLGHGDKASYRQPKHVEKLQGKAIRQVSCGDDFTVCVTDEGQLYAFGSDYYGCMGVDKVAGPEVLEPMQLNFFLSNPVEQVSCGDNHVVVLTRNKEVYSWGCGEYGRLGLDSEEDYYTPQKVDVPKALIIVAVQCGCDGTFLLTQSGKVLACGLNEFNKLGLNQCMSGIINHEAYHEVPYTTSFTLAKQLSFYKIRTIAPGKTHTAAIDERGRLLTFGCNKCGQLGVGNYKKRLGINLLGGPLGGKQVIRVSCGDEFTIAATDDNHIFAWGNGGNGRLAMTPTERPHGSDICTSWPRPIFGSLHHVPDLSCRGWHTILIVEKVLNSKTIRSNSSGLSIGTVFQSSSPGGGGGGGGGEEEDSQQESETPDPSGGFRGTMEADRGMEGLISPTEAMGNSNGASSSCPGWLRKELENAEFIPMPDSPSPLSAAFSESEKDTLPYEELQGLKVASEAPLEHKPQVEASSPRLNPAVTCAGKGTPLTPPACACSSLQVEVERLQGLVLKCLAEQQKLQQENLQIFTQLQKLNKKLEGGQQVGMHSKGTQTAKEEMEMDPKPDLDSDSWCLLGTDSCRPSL
The settings on record: at 0.1 µM.

Chain of Serine/threonine-protein kinase Nek7 (Homo sapiens) (Q8TDX7 whole entry, looked up): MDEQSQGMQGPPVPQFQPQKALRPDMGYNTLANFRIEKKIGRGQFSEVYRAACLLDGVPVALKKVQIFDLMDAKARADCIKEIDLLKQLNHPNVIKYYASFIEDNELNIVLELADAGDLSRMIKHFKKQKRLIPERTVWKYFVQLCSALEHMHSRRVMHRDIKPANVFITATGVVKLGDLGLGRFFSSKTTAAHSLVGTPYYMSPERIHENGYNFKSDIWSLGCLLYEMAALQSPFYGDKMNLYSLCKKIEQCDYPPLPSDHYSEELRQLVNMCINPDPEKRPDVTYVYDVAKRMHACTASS
Chain of Serine/threonine-protein kinase Nek6 (Homo sapiens) (Q9HC98 whole entry): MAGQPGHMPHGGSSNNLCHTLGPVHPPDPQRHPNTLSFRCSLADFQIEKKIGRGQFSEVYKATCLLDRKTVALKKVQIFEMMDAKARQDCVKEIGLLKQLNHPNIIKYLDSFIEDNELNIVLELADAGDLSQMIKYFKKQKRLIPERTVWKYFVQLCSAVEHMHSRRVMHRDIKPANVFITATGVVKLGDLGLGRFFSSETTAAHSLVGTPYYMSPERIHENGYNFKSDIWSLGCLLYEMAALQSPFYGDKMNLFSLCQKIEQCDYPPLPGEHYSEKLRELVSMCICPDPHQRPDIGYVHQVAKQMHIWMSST
Chain of Casein kinase II subunit alpha (Homo sapiens) (P68400 whole entry, looked up): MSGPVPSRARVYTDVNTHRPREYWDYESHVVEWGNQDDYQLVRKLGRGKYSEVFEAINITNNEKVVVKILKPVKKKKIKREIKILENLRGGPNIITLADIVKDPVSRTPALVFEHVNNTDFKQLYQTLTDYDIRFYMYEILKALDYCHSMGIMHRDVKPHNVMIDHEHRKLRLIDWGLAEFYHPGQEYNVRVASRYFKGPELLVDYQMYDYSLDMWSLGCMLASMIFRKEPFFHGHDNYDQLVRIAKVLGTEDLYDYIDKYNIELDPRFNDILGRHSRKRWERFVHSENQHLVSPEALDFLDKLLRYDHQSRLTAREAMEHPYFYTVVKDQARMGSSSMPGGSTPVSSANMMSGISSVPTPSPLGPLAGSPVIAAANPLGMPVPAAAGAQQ
Chain of Sphingosine kinase 1 (Homo sapiens) (Q9NYA1 whole entry): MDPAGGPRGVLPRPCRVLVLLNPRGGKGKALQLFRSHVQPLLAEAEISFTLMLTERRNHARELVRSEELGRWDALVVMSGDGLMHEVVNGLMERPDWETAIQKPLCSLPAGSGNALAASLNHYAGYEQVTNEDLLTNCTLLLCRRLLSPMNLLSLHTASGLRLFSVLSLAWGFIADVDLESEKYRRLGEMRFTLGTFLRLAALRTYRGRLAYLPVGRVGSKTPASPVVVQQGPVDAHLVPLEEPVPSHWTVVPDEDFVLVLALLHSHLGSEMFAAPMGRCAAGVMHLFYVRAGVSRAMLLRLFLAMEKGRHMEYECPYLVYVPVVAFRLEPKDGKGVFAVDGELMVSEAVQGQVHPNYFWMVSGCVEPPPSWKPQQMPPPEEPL

For orientation: inhibition means the relative decrease from the control value, in per cent. In the case of `NS(=O)(=O)c1ccc(N/N=C2\C(=O)Nc3ccc4ncccc4c32)cc1`, the inhibition in [1] is -1.18%; in experiment [2], 0.16%; in [3], 7.47%; in [4], 5.01%; in experiment [5], 32.2%; in experiment [6], 9.67%. The inhibition in [7] worked out at 20%; in [8], 4.79%; in experiment [9] it was 26%; in experiment [10], 8.67%; in experiment [11] it was 44.7%; in [12] it was 1.98%. For the same compound, the inhibition was 5.54% in experiment [13]; 3.42% in experiment [14]; 4.79% in [15]; -0.98% in experiment [16]; -0.3% in experiment [17]; 4.59% in experiment [18]. The inhibition came out at 7.69% in [19] and 9.44% in experiment [20].
